# Rows were chosen to be rich in hits. Some 6.2% of all compounds tested hit in one or more screens of this group.
# KB-V1 cytotox: kills drug-selected multidrug resistant KB-V1 cells. Potency, µM (highest dose often 46.1 µM), actives largely listed as cytotoxic. hit rate 3.4% among 400,000. KB-V1 MDR cells viability, CellTiter-Glo, 72 h. AID 1347076; note: % is set by controls: 0 for no effect and ±100 for the full control effect; nearly all actives have a fitted effect of over 60% in size
#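 KB-V1 MDR subline cells in DMEM (phenol-red free, 10% FBS) exposed to compounds in qHTS concentration series for 72 h at 37 degrees C. Viability read by CellTiter-Glo luminescence; concentration-effect curves fitted after normalization and correction.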
# HT1080 IDH1KD tx: HT-1080 IDH1 knockdown cell toxicity (counter line) | HT-1080 IDH1 knockdown viability, ATP luminescence, 48 h | Potency, µM (titrated, usually from 46.1 µM), inactives show at the top dose activity, negative = toxicity, most hits filed as cytotoxic | hit rate 2% among 360,000 | AID 686971;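 note: 0% = DMSO wells and -100% = cell-free medium wells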
#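 Assay cells: HT-1080 with IDH1 knockdown, 750 per well, RPMI/5% FBS. Exposure: 48 h at 37 °C following 2 h pre-incubation. Read: CellTiter-Glo luminescence; fitted concentration-response, curve class assigned.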
# ATXN viability: viability counter-screen for ATXN expression inhibitors; AID 651635; hit rate 0.49% among 400,000; S2 cells (HEK-293 line with an ATXN2-luciferase reporter) viability, CellTiter-Fluor protease fluorescence, 24 h; Potency, µM (doses to about 56.7 µM), actives largely listed as cytotoxic; note: nearly all actives have a fitted effect of over 40% in size
# HT1080-NT tox: kills 2HG-producing HT-1080-NT fibrosarcoma cells. hit rate 1.6% among 360,000. HT-1080-NT fibrosarcoma viability, CellTiter-Glo ATP luminescence, 48 h. Potency, µM (doses to about 46.1 µM), inactives show at the highest dose activity, negative = less viability, usual class: cytotoxic;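 note: NT is the 2HG producing partner of a matched IDH1 knockdown line; 0% = DMSO-treated cells and -100% = media-only wells without cells; nearly all actives have a fitted effect of over 55% in size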
#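 Viability by CellTiter-Glo luminescence after 48 h compound exposure at 37C of HT-1080-NT cells (750/well, RPMI, 5% FBS). % activity scaled between DMSO wells and medium-only wells, then curve-fitted and categorized by curve class.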
# ATXN2 expr inh: inhibitors of ATXN2 expression. HEK-293 ATXN2-luciferase reporter, luminescence, 24 h. hit rate 0.72% among 360,000. Potency, µM (top dose mostly 57 µM), for the others: at the top dose activity change, negative = inhibition, actives largely listed as inhibitors; note: % is set by controls: 0 for no effect and ±100 for the full control effect; nearly all actives have a fitted effect of over 55% in size
#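 qHTS (up to 57 uM final) was run with 24 h compound exposure of reporter cells at 37 °C. Each well was multiplexed: SteadyGlo luminescence measured ATXN2-luciferase expression after a fluorogenic Gly-Phe-AFC viability readout (25 uM final).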
# KB-3-1 tox: kills parental KB-3-1 adenocarcinoma cells; KB-3-1 viability, CellTiter-Glo ATP luminescence, 72 h; Potency, µM (top dose mostly 46.1 µM), most hits filed as cytotoxic; hit rate 1.4% among 400,000; note: % is set by controls: 0 for no effect and ±100 for the full control effect; nearly all actives have a fitted effect of over 60% in size
#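 KB-3-1 parental drug-naive adenocarcinoma cells in DMEM/10% FBS, incubated 72 h at 37 C with pin-transferred compounds across a concentration series. Viability by CellTiter-Glo luminescence; concentration-response curves fitted after normalization.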
# The depositor's hits bear a star; i = inactive; u = inconclusive; x = no result given; [ ] = remark or other dose. Calls come from the whole dose curve; as a rule, active = well fitted curve in the direction sought with a large enough effect; inconclusive = small, poorly fitted or top-dose-only effect, or another doubt; inactive = no such curve, though single readings can be large; an effect the other way counts as inactive or inconclusive. Potency is the fitted concentration of half-maximal effect.
SMILES,KB-V1 cytotox,HT1080 IDH1KD tx,ATXN viability,HT1080-NT tox,ATXN2 expr inh,KB-3-1 tox
N#CCCN(C(=O)COC(=O)c1cccc(S(=O)(=O)N2CCCC2)c1)c1ccc(F)cc1,i,9.7%,u,6.5%,-2.8%,i
CCOc1ccc(-c2cc(C(=O)N3CCN(C)CC3)c3ccccc3n2)cc1,i,0.9%,i,6.4%,4.1%,i
O=C(N/N=C/c1c[nH]c2ccccc12)c1cc(-c2ccccc2)n[nH]1,i,u,i,u,-18.0%[11.3 µM],i
Cc1ccc(S(=O)(=O)/N=C2\C=C(NS(=O)(=O)c3ccccc3)C(=O)c3ccccc32)cc1,i,u,20µM*,u,-31.0%,i
CC(C)C[C@H]1CN=C(Nc2ccccc2)N1CCCC1CCCC1,u,-27.0%,u,u,u,u
CCC(C(=O)NCCc1ccc(OC)c(OC)c1)n1nc(C)c2sc3ccccc3c2c1=O (stereo not given),i,x,x,x,x,i
N=C(N)SCc1ccccn1,i,9.1%,i,5.4%,-0.1%,i
COc1ccc(N2C(=O)C3C(C2=O)C(C(=O)c2ccc(Cl)cc2)N2CCCC32)cc1 (stereo not given),i,18.4µM*,u,13µM*,u,i
CCCCCCCCCCCCOCCO,x,x,i,x,15.0%,x
CNC(=O)Nc1cc(C(F)(F)F)cc(C(F)(F)F)c1,i,9.0%,x,8.4%,6.0%,i
Cn1c(=O)c2c(nc(SCC(=O)Nc3ccc(F)cc3)n2Cc2ccccc2F)n(C)c1=O,i,x,i,x,14.8%,i
COc1cccc(Nc2nc(C(N)Cc3ccc(C(F)(F)F)cc3)cs2)n1 (stereo not given),i,23.1µM*,x,13µM*,20µM*,i
O=C(N/N=C/c1cc(Br)c(O)c(Br)c1O)c1cccnc1,i,10.3µM*,u,u,x,u
COC1=C(C(=O)O)N2C(=O)[C@@H](NC(=O)[C@H](N)C3=CCC=CC3)[C@H]2SC1,x,x,i,x,x,x
OCC1(Cc2cccc(Cl)c2)CCCN(Cc2ccc(F)c(F)c2)C1 (stereo not given),i,25.9µM*,u,-29.1%,-20.5%,i
CC(C)C1C(=O)N(Cc2cn(CCC3OCCCO3)nn2)CCS(=O)(=O)N1Cc1ccc(-c2ccncc2)cc1 (stereo not given),i,-6.4%,u,-1.6%,2.3%,16.4µM*
CC[N+](CC)(CC)c1ccc(/C=C/c2ccc3ccccc3n2)cc1,i,x,x,x,x,1.84µM*
CCCC(=O)NC(=S)Nc1ccccc1N1CCOCC1,u,7.1%,i,1.3%,-1.8%,i
O=C(Cc1ccccc1)N1CCCC(c2nc(-c3ccc(S(=O)(=O)N4CCCC4)cc3)no2)C1 (stereo not given),9.2µM*,6.0%,u,-6.8%,-19.1%,i
C=CCn1c(=O)c(C(=O)Nc2cccnc2)c(O)c2ccccc21,u,-0.3%,i,8.8%,-7.1%,i
CCc1cccc(C)c1NC(=O)CSc1nnc(-c2cc3cc(Br)ccc3o2)n1CC,20.6µM*,-22.4%,i,-5.9%,-32.5%,u
COc1ccc(-c2cc(C(=O)N3CCN(c4ccccc4)CC3)c3ccccc3n2)cc1,7.31µM*,1.84µM*,u,u,-7.3%,u
CC[C@H](C)Cc1cn([C@@H](CCCN=C(NC(=O)OC(C)(C)C)NC(=O)OC(C)(C)C)C(=O)NCCCCCCCCCCC(=O)N2CCN(C(=O)OC(C)(C)C)CC2)nn1,i,u,17.8µM*,u,u,u
COC(=O)c1ccc(Cl)cc1NC(=O)NCc1c(-n2cccc2)sc2c1CCCC2,i,x,i,x,-3.9%,i

# Screening results from PubChem.
